Hit rate of the full screen: of about 50,000 compounds, about 800 (1.6%) showed an effect of 50% or more. The entries come from a sample that favours strong results as a whole.

The target in this assay is Bcl-2-like protein 10 (Homo sapiens) (UniProt Q9HD36). Nature of the assay: Phenotype converters, Bcl-B/TR3 peptide binding displacement, primary biochemical FP (AID 1240).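 Note: 0% = Bcl-B with tracer peptide and DMSO and 100% = tracer peptide lacking Bcl-B.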 The note with it: GST-Bcl-B / FITC-TR3 peptide fluorescence polarization; stronger effect = higher value; compound at 3.75 mg/L.
Sequence of Bcl-2-like protein 10 (Homo sapiens) (Q9HD36 whole entry, looked up): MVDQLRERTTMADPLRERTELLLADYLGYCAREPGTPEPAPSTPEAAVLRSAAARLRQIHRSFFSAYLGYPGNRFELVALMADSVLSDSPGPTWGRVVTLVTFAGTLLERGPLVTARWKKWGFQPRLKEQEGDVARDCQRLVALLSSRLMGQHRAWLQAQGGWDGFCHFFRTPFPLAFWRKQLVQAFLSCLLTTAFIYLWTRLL
For the compound `COc1cc(NC(=O)CCCOc2ccc(Cl)cc2Cl)c(OC)cc1Cl`, the displacement came out at 0.2%.

Consider `Cn1c2c(c(=O)n(C)c1=O)C(c1ccc(Br)cc1)C1=C(N2)c2ccccc2C1=O` (configuration not stated), for which the displacement worked out at -10.4%.

Consider `O=C(Nc1cccc(NC(=O)c2ccccc2Cl)c1)c1ccc(-c2ccc(Br)cc2)o1`, for which the displacement turned out to be 57.3%.

As to `COC(=O)C1=C(C)NC2=C(C(=O)CC(C)(C)C2)C1c1ccc(OC)cc1OC` (configuration not stated), the displacement came out at 11.9%.

As for `COc1cc(/C=C/C(=O)c2c(C)cc(C)[nH]c2=O)cc(OC)c1OC`, the displacement is 8.5%.

Take `COc1ccc(/C=C(\C#N)c2nc3ccccc3[nH]2)cc1OC`: the displacement was 11%.

Turning to `O=C(Nc1ccccc1)c1ccccc1N=Cc1ccc(Cl)c([N+](=O)[O-])c1`, the displacement is 6.6%.

For the compound `CCN(CC)CCCCCCOc1ccc(OC)cc1`, the displacement was found to be 10%.

`Cc1ccc2nsnc2c1NC(=O)c1ccc(Br)o1`: the displacement amounted to 15.6%.

Regarding `O=C1S/C(=C\c2ccc(Br)o2)C(=O)N1c1ccc(Cl)c(Cl)c1`, the displacement was -3.9%.

Consider `O/N=C\c1ccc(-c2ccc(Cl)c(Cl)c2)o1`, for which the displacement came out at -7.3%.

As for `COc1cccc(/C=C2\SC(=S)N(Cc3ccccc3)C2=O)c1OC`, the displacement was determined as 8.6%.

Consider `Cc1ccc(-c2ccc(OCC(=O)Nc3ccccc3C(N)=O)cc2)cc1`, for which the displacement is 4.4%.

Regarding `N#C/C(=C\c1cn(CC(=O)Nc2ccccc2)c2ccccc12)C(=O)Nc1ccccc1Cl`, the displacement is 126%.

`O=C1c2cccc3c(N4CCNCC4)ccc(c23)C(=O)N1c1ccc(Cl)cc1`: the displacement worked out at 101%.

`COc1ccc(C2=N/C(=C/c3ccccc3F)C(=O)N2c2ccccc2)cc1`: the displacement worked out at 125%.

As for `COc1cccc2cc(-c3nc(-c4ccc(Cl)cc4Cl)cs3)c(=O)oc12`, the displacement came out at -11.5%.

With `COc1ccc(C(=O)c2c(N)c(C#N)c(C)n2-c2ccccc2)cc1`, the displacement was 9.3%.

On to `O=C1NC(=S)N(c2ccccc2)C(=O)/C1=C/c1ccc(-c2ccc([N+](=O)[O-])cc2)o1`, for which the displacement is -1.5%.

Take `CN1CCN(Cc2c(O)ccc3c4c(c(=O)oc23)CCC4)CC1`: the displacement stood at -0.5%.

Consider `CCC1=NN2C(=N)/C(=C/c3ccc(-c4cccc(C(=O)O)c4)o3)C(=O)N=C2S1`, for which the displacement is 1.4%.

Turning to `COc1cc(/C=C2\C(=O)NC(=O)N(c3ccc(C)cc3)C2=O)ccc1OCc1ccccc1`, the displacement was 38.6%.

In the case of `CCOC(=O)c1c(-c2ccccc2)oc2ccc(OC(=O)C(C)(C)C)cc12`, the displacement was 10.8%.

As to `COc1ccc(-c2cc(C(=O)Nc3nc4ccc(S(C)(=O)=O)cc4s3)c3ccccc3n2)cc1OC`, the displacement is 5%.

As to `Cc1ccc(S(=O)(=O)N/N=C/c2ccc(-c3ccc([N+](=O)[O-])cc3Cl)o2)cc1`, the displacement is -9.8%.

In the case of `CCC1=NN2C(=N)/C(=C/c3ccc4c(c3)OCO4)C(=O)N=C2S1`, the displacement came out at 3%.

Consider `O=C1C(=Cc2ccc(I)o2)C(=O)c2ccccc21`, for which the displacement is 37.1%.

For `CCC1=NN2C(=N)/C(=C/c3ccc(-c4ccc([N+](=O)[O-])cc4Br)o3)C(=O)N=C2S1`, the displacement was determined as 4%.

Turning to `CC(=O)N1C(=S)NC(=O)/C1=C\c1cccnc1`, the displacement amounted to 93.4%.

For the compound `COC(=O)c1ccc(NC(=O)CC(c2ccccc2)c2ccccc2)cc1`, the displacement worked out at -0.2%.

As to `O=C(CCCN1C(=O)/C(=C\c2cccs2)SC1=S)Nc1nccs1`, the displacement is 114%.

For `O=C(/C=C/c1ccc(-c2ccccc2[N+](=O)[O-])o1)Nc1ccc(NC(=O)c2ccco2)cc1`, the displacement was -0.2%.

Turning to `Oc1ccc2ccccc2c1C=Nc1ccc2oc(-c3ccccc3Br)nc2c1`, the displacement stood at 120%.

For the compound `CCOC(=O)c1cc(C#N)c(SCc2ccccc2)[nH]c1=O`, the displacement is -2.6%.

Turning to `O=C1NC(=O)N(c2ccccc2Cl)C(=O)/C1=C\C=C\c1ccco1`, the displacement was determined as 15.6%.

For the compound `COc1ccccc1/C=C1\SC(=S)N(Cc2ccco2)C1=O`, the displacement was 1%.

Regarding `Cc1ccc2nc(SCc3ccc([N+](=O)[O-])cc3)nc(C)c2c1`, the displacement was -7.5%.

Take `COc1cccc(OCCNC(=O)c2cc(OC)c(OC)c(OC)c2)c1`: the displacement is 11.6%.

With `CCOC(=O)C(C)Oc1ccc2c(C)c(CC)c(=O)oc2c1` (configuration not stated), the displacement is -3.1%.

For `Cc1cc(OCC(O)CNC(C)C)cc(C)c1Cl` (configuration not stated), the displacement was 3.1%.

In the case of `Cc1onc(-c2c(F)cccc2Cl)c1C(=O)NCc1ccc(Cl)cc1`, the displacement was -6.9%.

`CC1(C)Oc2ccc3ccc(=O)oc3c2/C(=C/N2CCOCC2)C1=O`: the displacement was -5.9%.

On to `COc1cc(C=C2C(=O)NC(=O)NC2=O)ccc1OCCO`, for which the displacement worked out at -2.4%.

As for `O=C1C(=C/C=C/c2ccccc2)C(=O)c2ccccc21`, the displacement stood at 75%.

As to `CNC(=O)c1c(-c2ccccc2)oc2ccc(O)cc12`, the displacement is 10.3%.

For the compound `O=C(O)/C=C\C(=O)Nc1ccccc1SC(F)(F)F`, the displacement is 9.3%.

In the case of `COc1ccc(NC(=O)CCCOc2ccccc2)c(OC)c1`, the displacement was found to be -3.2%.

With `CCOc1cccc(/C=C2/SC(=S)NC2=O)c1O`, the displacement is 5.7%.

As to `O=C1CC(N(Cc2ccco2)C(=S)NCCc2ccccc2)C(=O)N1c1ccc(F)cc1` (configuration not stated), the displacement was 27.4%.

As for `COc1ccc(C(=O)Nn2cc3cc([N+](=O)[O-])ccc3n2)cc1`, the displacement was -9.5%.

On to `COc1cc(/C=C2/SC(=S)N(Cc3ccccc3)C2=O)cc(Cl)c1OCc1ccccc1`, for which the displacement stood at 12.4%.

Consider `O=C(Nc1cccc(Br)c1)c1ccc([N+](=O)[O-])cc1`, for which the displacement is 12.7%.

Take `CCN1C(=O)/C(=C\c2ccc(C)cc2)C(C(=O)OC)=C1C`: the displacement amounted to 86.2%.

For `COc1ccc(/C=c2\sc3nnc(-c4ccc(C)cc4)n3c2=O)c(OC)c1`, the displacement is 73.8%.

For `Cc1ccsc1/C=C1\SC(=S)N(c2ccccc2)C1=O`, the displacement stood at 126%.

For the compound `CCN(CC)C(=O)c1cnn(-c2ccccc2)c1NC(=O)c1ccccc1Cl`, the displacement was 9.1%.

Turning to `CN1C(=O)C(=Cc2ccc(N3CCOCC3)cc2)C(=O)N(C)C1=O`, the displacement came out at 8.9%.

As to `CC(=O)N(c1ccccc1)c1nnc(C)s1`, the displacement is -0.3%.

`Cc1ccccc1NC(=O)c1cc(-c2ccccc2)nc2c(Cl)cccc12`: the displacement was -13.6%.

Turning to `C=CCc1cccc2cc(C(=O)Nc3ccc(CC)cc3)c(=O)oc12`, the displacement was determined as 8.6%.

For the compound `COc1ccc(NC(=O)c2ccc(OC)c(OC)c2)cc1Cl`, the displacement was 20.4%.

In the case of `CCCOc1cccc(C(=O)Nc2ccc(I)cc2Cl)c1`, the displacement turned out to be 10.7%.

With `Clc1ccc(-c2noc(CCc3ccccc3)n2)cc1`, the displacement is 13.2%.

For `O=C1OC(c2ccccc2F)=N/C1=C\c1ccc(Br)cc1`, the displacement is 9%.

In the case of `CCOC(=O)C1=C(C)N=c2s/c(=C\c3ccco3)c(=O)n2C1c1cccc(OC)c1` (configuration not stated), the displacement amounted to -25.3%.

In the case of `CN(C)c1ccc(CC2(CC(=O)c3ccccc3)C(=O)c3ccccc3C2=O)cc1`, the displacement was determined as 1.8%.

As to `Cc1ccccc1NC(=O)c1c(NC(=O)c2ccccc2C)sc2c1CCCCC2`, the displacement was 13%.

Turning to `Cc1ccc(-c2csc(NC(=O)c3ccc(S(=O)(=O)N4CCCCCC4)cc3)n2)cc1`, the displacement was -19%.

`COc1cc(C2C3=C(CC(C)(C)CC3=O)OC3=C2C(=O)CC(C)(C)C3)cc(OC)c1OC(C)=O`: the displacement came to -1.3%.

As to `COc1ccc([N+](=O)[O-])cc1NCc1cccnc1`, the displacement was 3.1%.

As to `O=C1/C(=C/c2c3ccccc3nc3ccccc23)Sc2ccccc21`, the displacement was -0.5%.

Turning to `CC(=O)Nc1cccc(NC(=O)c2cccc(I)c2)c1`, the displacement was determined as -1.5%.

With `CC(Oc1ccc(/C=C2/SC(=S)N(Cc3ccccc3)C2=O)cc1)c1ccccc1` (configuration not stated), the displacement is 123%.

For `COc1ccc(CCNC(=O)C2CN(S(=O)(=O)c3ccccc3)CCN2S(=O)(=O)c2ccccc2)cc1OC` (configuration not stated), the displacement was found to be -2.8%.

With `CCOc1cc(C(=S)N2CCOCC2)cc(Br)c1OC(=O)c1ccc(Cl)cc1Cl`, the displacement was 14.1%.

With `COc1ccc(OC(C)C(=O)Nc2ccc3c(c2)OCCO3)cc1` (configuration not stated), the displacement turned out to be -4.5%.

With `COc1ccc(-c2cc(C(=O)OC(C)C)c3cc(Br)ccc3n2)cc1`, the displacement worked out at -3.9%.

For `CCOC(=O)c1conc1-c1ccc(SC)cc1`, the displacement was 6.5%.

Turning to `COC(=O)c1ccccc1NC(=O)CSc1nnc(-c2cccc(F)c2)n1-c1ccccc1`, the displacement was -1.1%.

In the case of `CN1C(=O)NC(=O)/C(=C/c2ccc(-c3cccc(Cl)c3)o2)C1=O`, the displacement came to 81.5%.

`C=CCNC(=O)CN(c1ccc(OC)cc1OC)S(=O)(=O)c1ccc(C)cc1`: the displacement stood at 8.5%.

Regarding `O=C1c2cccc3c(N4CCCCC4)ccc(c23)C(=O)N1CCO`, the displacement was found to be 66.1%.

Consider `COc1cc([N+](=O)[O-])ccc1-c1ccc(/C=C2\C(=O)NC(=O)N(c3ccc(C)c(C)c3)C2=O)o1`, for which the displacement came to 75.5%.

With `O=S(=O)(Nc1nc2ccccc2nc1Nc1cccc(O)c1)c1ccc(Cl)cc1`, the displacement turned out to be 7.1%.

In the case of `COc1ccccc1/C=C1\SC(=S)N(CCC(=O)NNC(=O)c2ccccc2O)C1=O`, the displacement was 14.7%.

Turning to `O=C(Nc1cc(Cl)cc(Cl)c1)c1ccc(-c2ccc([N+](=O)[O-])cc2)o1`, the displacement came out at 5.1%.

`Cc1cccnc1NC(=O)c1cc2c(ccc3ccccc32)oc1=O`: the displacement stood at 93%.

For `COc1ccc(/C=C\C(=O)C2C(=O)c3ccccc3C2=O)cc1`, the displacement stood at 122%.

Take `CC(Oc1ccccc1)C(=O)N1CCC(Cc2ccccc2)CC1` (configuration not stated): the displacement came to 3.1%.

For the compound `O=C1/C(=C/C=C/c2ccccc2)SC(=S)N1Cc1ccco1`, the displacement was 99.7%.

As to `Cc1cccc(/C=C2/SC(=S)N(Cc3ccccc3)C2=O)c1`, the displacement worked out at 13.4%.

With `CCOc1ccccc1/C=N/Nc1nnc(-c2ccccc2)c(=O)[nH]1`, the displacement amounted to -10.7%.

Regarding `O=CN1CCN(c2nc(-c3ccccc3)c3cc(Br)ccc3n2)CC1`, the displacement worked out at 84.9%.

With `COc1ccc(COC(=O)C2=C(C)NC3=C(C(=O)CCC3)C2c2cccc3ccccc23)cc1` (configuration not stated), the displacement worked out at 10.9%.

As for `CC(C)CCOC(=O)c1ccc2c3c(onc13)-c1ccccc1C2=O`, the displacement stood at 21%.

Regarding `COc1ccc(N2C(=O)NC(=O)/C(=C/c3ccc(-c4ccc([N+](=O)[O-])cc4Cl)o3)C2=O)cc1`, the displacement was 20.3%.

With `CC(C)(C)c1cc(C(=O)N/N=C\c2ccc(Cl)cc2)n[nH]1`, the displacement was -5.3%.

With `C=CCN1C(=O)/C(=C\c2cc(Br)ccc2OCCOc2cccc(OC)c2)SC1=S`, the displacement was -43.6%.

Consider `CC(=O)Oc1ccc(/C=c2\sc3nc4ccccc4n3c2=O)cc1`, for which the displacement stood at 28%.

`COc1cccc2cc(-c3nc(-c4ccc(C)c(C)c4)cs3)c(=O)oc12`: the displacement was determined as 80.5%.

`Cc1cc(C)nc(SCC(=O)N(c2ccccc2)c2ccccc2)n1`: the displacement was -6.6%.

Regarding `CCn1cc(/C=C2/C(=O)NN(c3ccccc3)C2=O)c2ccccc21`, the displacement is 13.1%.

Consider `O=C1ON=C(c2ccccc2)/C1=C/c1ccc(Br)s1`, for which the displacement is 70.8%.

`COc1ccc(OC)c(/C=C2\SC(=S)N(c3ccccc3C)C2=O)c1`: the displacement came to 158%.

As to `CC1=NN(C(N)=S)C2(O)CC3C(C12)C3(C)C` (configuration not stated), the displacement is 7.5%.

On to `O=C(N/N=C/c1cc(Cl)ccc1OCc1c(F)cccc1Cl)c1cccnc1`, for which the displacement turned out to be -2%.

Regarding `CC(C)C(=O)NC(c1ccc(N(C)C)cc1)c1c(O)ccc2ccccc12` (configuration not stated), the displacement is 6.4%.

For the origin of these results see PubChem BioAssay AID1240 (Sanford-Burnham Center for Chemical Genomics, 2008).
